According to PubChem BioAssay (NCATS):
Records with an inconclusive call do not appear. The source made the active and inactive calls. Unless noted, calls follow the shape of the full dose curve.

Tests used:
[1] = qHTS for Inhibitors of the Functional Ribonucleoprotein Complex (vRNP) of Lassa (LASV) Arenavirus: LASV Primary Screen - GLuc reporter signal (AID 1347082; calls by dose curve; tested in HEK293 reporter line; also: nearly all actives have a fitted effect of over 60% in size)
[2] = qHTS for Inhibitors of the Functional Ribonucleoprotein Complex (vRNP) of Lassa (LASV) Arenavirus: Viability assay - alamar blue signal for LASV Primary Screen (AID 1347083; calls by dose curve; tested in HEK293 reporter line; also: nearly all actives have a fitted effect of over 80% in size)
[3] = qHTS for Inhibitors of the Functional Ribonucleoprotein Complex (vRNP) of Lymphocytic Choriomeningitis Arenaviruses (LCMV): Viability assay - alamar blue signal for LCMV Primary Screen (AID 1347085; calls by dose curve; tested in HEK293 reporter line; also: nearly all actives have a fitted effect of over 80% in size)
[4] = target: Nucleoprotein (Lymphocytic choriomeningitis virus (strain Armstrong)) (UniProt P09992); experiment: qHTS for Inhibitors of the Functional Ribonucleoprotein Complex (vRNP) of Lymphocytic Choriomeningitis Arenaviruses (LCMV): LCMV Primary Screen - GLuc reporter signal (AID 1347086); also: nearly all actives have a fitted effect of over 70% in size
Sequence of Nucleoprotein (Lymphocytic choriomeningitis virus (strain Armstrong)) (P09992 whole entry, looked up): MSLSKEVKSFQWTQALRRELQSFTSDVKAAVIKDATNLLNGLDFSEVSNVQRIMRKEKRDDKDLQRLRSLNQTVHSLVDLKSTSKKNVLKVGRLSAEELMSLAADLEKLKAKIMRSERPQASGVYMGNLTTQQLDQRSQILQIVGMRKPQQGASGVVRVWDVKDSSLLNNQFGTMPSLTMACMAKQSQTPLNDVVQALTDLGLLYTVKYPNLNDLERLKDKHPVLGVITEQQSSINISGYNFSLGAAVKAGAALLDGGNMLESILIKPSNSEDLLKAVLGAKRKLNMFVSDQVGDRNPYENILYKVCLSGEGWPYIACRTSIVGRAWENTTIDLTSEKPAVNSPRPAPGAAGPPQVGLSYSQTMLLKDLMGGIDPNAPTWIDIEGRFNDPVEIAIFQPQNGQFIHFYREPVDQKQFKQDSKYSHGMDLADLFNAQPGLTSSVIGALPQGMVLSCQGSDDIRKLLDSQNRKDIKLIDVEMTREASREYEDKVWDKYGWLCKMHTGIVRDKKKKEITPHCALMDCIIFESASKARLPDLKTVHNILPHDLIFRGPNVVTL

Measured: Potency
Also: series mostly up to about 57 µM.

O=C(Oc1cccc2cccnc12)c1ccccc1
inactive: all assays above

OC(CCN1CCCCC1)(c1ccccc1)C1CC2C=CC1C2 (configuration not stated)
inactive: all assays above

CN(C(=O)CN(CCO)CC(=O)N(C)C(C)(C)Cc1ccccc1)C(C)(C)Cc1ccccc1
inactive: all assays above

OCc1ccccc1O
inactive: all assays above

C[C@]12CCC(=O)C=C1[C@@H]1C[C@@H]1[C@H]1[C@@H]3[C@@H]4C[C@@H]4[C@@]4(CCC(=O)O4)[C@@]3(C)CC[C@@H]12
inactive: all assays above

COc1cc([C@H]2Oc3cc([C@H]4Oc5cc(O)cc(O)c5C(=O)[C@@H]4O)ccc3O[C@@H]2CO)ccc1O
inactive: all assays above

CN(C)CCCSc1ccccc1NC(=O)/C=C/c1ccccc1
inactive: all assays above

CCN(CC)CCNC(=O)c1cc(Br)c(N)cc1OC
inactive: all assays above

Fc1ccc(C(c2ccc(F)cc2)N2CCNCC2)cc1
inactive: all assays above

CC1=C(C)C(=O)C(C(CCCCCC(=O)O)c2ccccc2)=C(C)C1=O (configuration not stated)
inactive: all assays above

CCOC(=O)C(=O)c1csc(NC=O)n1
inactive: all assays above

CCOC(=O)C(C#N)=C(c1ccccc1)c1ccccc1
inactive: all assays above

O=C(NCCCN1CCOCC1)c1ccc(Cl)cc1
inactive: all assays above
